# Laboratory results: PMC4336329 (PLoS ONE, 2015)
# Screen size: about 310,000 compounds; about 14,000 (4.5%) showed an effect of 50% or more. The effect is printed as a negative number. The list comes from a sample in which strong results are over-represented; it also holds similar structures and randomly drawn compounds.
# Molecular target: human ether-à-go-go-related gene (hERG) potassium channel (human, UniProt Q12809)
# Experiment: primary screen, population patch clamp on CHO cells stably expressing hERG; higher = less effect of the substance
# 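Note: peak tail current of the secondary pulse compared with the same well before compound.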
# human ether-à-go-go-related gene (hERG) potassium channel, sequence (Q12809 whole entry, looked up): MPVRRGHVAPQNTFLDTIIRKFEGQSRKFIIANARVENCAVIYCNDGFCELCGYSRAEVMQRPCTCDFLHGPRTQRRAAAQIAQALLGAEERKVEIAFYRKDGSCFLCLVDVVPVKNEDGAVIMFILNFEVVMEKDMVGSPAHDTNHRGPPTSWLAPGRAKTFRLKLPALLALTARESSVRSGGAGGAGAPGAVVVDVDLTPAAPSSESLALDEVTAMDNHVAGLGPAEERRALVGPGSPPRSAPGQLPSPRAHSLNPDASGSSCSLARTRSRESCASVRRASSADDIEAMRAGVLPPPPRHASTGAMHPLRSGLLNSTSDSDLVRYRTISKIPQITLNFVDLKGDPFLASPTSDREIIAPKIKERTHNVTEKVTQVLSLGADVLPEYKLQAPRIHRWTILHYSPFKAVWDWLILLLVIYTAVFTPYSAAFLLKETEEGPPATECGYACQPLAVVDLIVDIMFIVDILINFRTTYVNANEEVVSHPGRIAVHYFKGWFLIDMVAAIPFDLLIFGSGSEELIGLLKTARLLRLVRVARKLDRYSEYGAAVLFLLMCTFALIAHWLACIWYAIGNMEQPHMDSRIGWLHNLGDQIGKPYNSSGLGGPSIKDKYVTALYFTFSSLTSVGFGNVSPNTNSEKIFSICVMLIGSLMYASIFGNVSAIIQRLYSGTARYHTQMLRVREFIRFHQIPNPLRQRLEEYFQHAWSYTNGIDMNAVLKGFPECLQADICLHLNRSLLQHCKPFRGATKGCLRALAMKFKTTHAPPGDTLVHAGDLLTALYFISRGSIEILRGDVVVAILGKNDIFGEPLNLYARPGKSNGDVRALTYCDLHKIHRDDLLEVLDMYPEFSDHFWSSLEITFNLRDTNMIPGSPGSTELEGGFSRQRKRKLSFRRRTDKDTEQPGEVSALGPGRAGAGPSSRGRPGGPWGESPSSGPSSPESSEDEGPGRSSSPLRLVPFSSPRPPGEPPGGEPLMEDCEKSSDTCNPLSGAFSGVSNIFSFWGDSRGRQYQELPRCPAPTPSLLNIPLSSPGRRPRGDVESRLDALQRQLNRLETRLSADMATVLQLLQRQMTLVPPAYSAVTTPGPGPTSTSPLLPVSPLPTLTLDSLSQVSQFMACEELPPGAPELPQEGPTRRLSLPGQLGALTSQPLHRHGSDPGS
row,Structure (SMILES),"hERG current change (%, negative = inhibition) at 10uM [%]"
1,CCN(CC(=O)NCc1cccs1)C(=O)/C=C/c1ccc(Cl)c(Cl)c1,-41.1
2,CCn1c(C2CC(=O)N(c3ccc(C)c(C)c3)C2)nc2ccccc21 (centres unmarked),-11.5
3,COC(=O)C1C(=O)N2CCCSC2=C(C#N)C1c1cccs1 (centres unmarked),1.49
4,COc1cc(N2C(=O)c3ccccc3C2=O)c(Cl)cc1C(=O)OCC(=O)NCc1ccco1,-56.1
5,O=C(O)c1cc(-c2ccccc2)n(-c2ccc(Cl)cc2Cl)n1,21.5
6,CC(C)CCN(Cc1ccco1)S(=O)(=O)c1ccc(-c2ccc(=O)[nH]n2)s1,-0.664
7,O=C(NN1C(=O)c2ccccc2NC1c1ccco1)c1ccccc1 (centres unmarked),-0.469
8,CCc1nc(SCC(=O)Nc2nnc(CC)s2)c2c(=O)n(C)c(=O)n(C)c2n1,4.23
9,COC(=O)c1ccccc1NC(=O)C12CC3CC(C1)CC(n1cnc(Cl)n1)(C3)C2,-38.5
10,CC(OC(=O)CCC(=O)c1ccccc1)C(=O)Nc1ccc(F)cc1 (centres unmarked),-284
11,O=C(NCCc1cccc(C(F)(F)F)c1)C1CCC(=O)N(Cc2ccc(Cl)cc2)C1 (centres unmarked),-59
12,COc1ccc(S(=O)(=O)N2CCCN(CC(=O)Nc3ccc(NC(C)=O)cc3)CC2)cc1,2.8
13,CN1CCN(c2nc(-c3ccccc3Cl)nc3ccccc23)CC1,-73.8
14,O=C(OCC(O)CN1CCCCC1)C12CC3CC(CC(C3)C1)C2 (centres unmarked),-16.3
15,CC1CCCC(C)N1CC(O)COc1c(F)cc(Br)cc1F.Cl (centres unmarked),-57.7
16,CCOC(=O)C1CCN(C(=O)c2sc3nc(-c4ccc(F)cc4)cn3c2C)CC1,-60.5

row,Structure (SMILES),"hERG current change (%, negative = inhibition) at 10uM [%]"
1,CCC(=O)c1ccc(N2CCCCCC2)c(F)c1,4.04
2,COc1cc(S(=O)(=O)N(CCc2ccccc2)Cc2cccs2)ccc1-n1cnnn1,-3.57
3,COc1ccccc1/C=C/C(=O)Nc1nc(N)n(-c2ccccc2)n1,-33.8
4,Oc1ccccc1CNc1nc2ccccc2n1CCN1CCCCC1,-2.31
5,COc1ccc(C2C(C(=O)N3CCN(c4ccccn4)CC3)CCC(=O)N2c2cc(OC)c(OC)c(OC)c2)cc1 (centres unmarked),9.77
6,COc1ccc(S(=O)(=O)N2CCCC(C(=O)NCC3CCCO3)C2)cc1OC (centres unmarked),11
7,COc1cc(/C=N\NC(=O)CNC(=O)C2COc3ccccc3O2)ccc1O (centres unmarked),-26.8
8,CCOc1ccc(N(CC)C(=O)CCS(=O)(=O)c2cccc3nonc23)cc1,-4.92
9,C=CCNC(=O)CN1CCC(O)(c2ccccc2)CC1,4.87
10,COc1ccc([N+](=O)[O-])cc1NC(=O)CCCOc1ccccc1,21.6
11,COc1ccc(CCNCc2ccc(OCc3ccc(Cl)nc3)c(OC)c2)cc1OC.Cl,-63.3
12,Cc1cc(C=C2C(=O)c3ccccc3C2=O)c(C)n1-c1ccccc1,7.13
13,CCOC(=O)NC(=O)COC(=O)c1ccc(O)cc1,-6.29
14,COc1ccc(C2CC(c3ccccc3)Nc3nc(NC(=O)c4ccco4)nn32)cc1 (centres unmarked),-64.4
15,COc1ccc(S(=O)(=O)N2CCC(N3CCCCC3)CC2)cc1,-11.7
16,C#CCOCCOCCOCCNc1nc(N2CCN(C(=O)[C@H](Cc3ccc(O)cc3)n3cc([C@@H](N)C(C)CC)nn3)CC2)nc(N2CCN(C(=O)[C@H](CCCCN)n3cc([C@@H](N)CC(C)C)nn3)CC2)n1.Cl (some centres unmarked),6.05
